Structures can show the parent of a compound that is named as a salt. The campaign covered roughly 1,500 compounds. About 30 (2%) showed activity. This is one part of a sample in which actives are shown more often than they occur. Values without a mark were called inactive.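 Rule for the calls: active = robust z-score below -2; a few such results were not called.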
These compounds were tested on optoTopBP1 Flp-In 293 T-REx (HEK293) cells (assay: light-induced TopBP1 condensate (nuclear foci) count, plate-normalised robust z-score vs non-control wells; higher = more TopBP1 condensates (negative = condensation inhibitor), active = hit call of the paper). Details: 10 µM; incubation time 2 h.

| SMILES | light-induced TopBP1 condensate (z-score) |
| --- | --- |
| CO/N=C(\C(=O)N[C@@H]1C(=O)N2C(C(=O)[O-])=C(C[n+]3ccn4ncccc43)CS[C@H]12)c1nsc(N)n1 [Cefozopran hydrochloride] | 0.96 |
| C[C@H]1[C@H](OC(=O)CCC(=O)O)O[C@@H]2O[C@@]3(C)CC[C@H]4[C@H](C)CC[C@@H]1[C@@]24OO3 [Artesunate] | -0.0235 |
| Cc1c(Cl)cccc1Nc1ncccc1C(=O)O [Clonixin Lysinate] | 0.77 |
| OC(CNCC(O)C1CCc2cc(F)ccc2O1)C1CCc2cc(F)ccc2O1 (stereo not drawn) [Nebivolol hydrochloride] | -0.227 |
| CC(=O)OC(C)OC(=O)C(C)c1ccc(-c2ccccc2)c(F)c1 (stereo not drawn) [Flurbiprofen axetil] | -0.559 |
| CC[C@H]1OC(=O)[C@H](C)[C@@H](O[C@H]2C[C@@](C)(OC)[C@@H](O)[C@H](C)O2)[C@H](C)[C@@H](O[C@@H]2O[C@H](C)C[C@H](N(C)C)[C@H]2O)[C@](C)(O)C[C@@H](C)/C(=N\OCOCCOC)[C@H](C)[C@@H](O)[C@]1(C)O [Roxithromycin] | 0.222 |
| CN(C)CC/C=C1/c2ccccc2COc2ccc(CC(=O)O)cc21 [Olopatadine hydrochloride] | 0.52 |
| COc1cccc(CCc2ccccc2OCC(CN(C)C)OC(=O)CCC(=O)O)c1 (stereo not drawn) [Sarpogrelate hydrochloride] | 0.789 |
| O=C1CN2Cc3c(ccc(Cl)c3Cl)N=C2N1 [Anagrelide] | -0.566 |
| CN[C@@H]1[C@H](O)[C@H](NC)[C@H]2O[C@@]3(O)C(=O)C[C@@H](C)O[C@H]3O[C@@H]2[C@H]1O [Spectinomycin dihydrochloride] | 0.546 |
| CNCC[C@@H](Oc1cccc2ccccc12)c1cccs1 [(R)-Duloxetine hydrochloride] | -1.75 |
| Oc1c(Cl)cc(Cl)c2cccnc12 [Chloroxine] | -0.15 |
| O=C(O)CCNC(=O)c1ccccc1 [Betamipron] | -0.17 |
| C[C@H](NCc1ccc(OCc2cccc(F)c2)cc1)C(N)=O [Safinamide] | -0.127 |
| CC(=O)O[C@@]12CO[C@@H]1C[C@H](O)[C@@]1(C)C(=O)[C@H](O)C3=C(C)[C@@H](OC(=O)[C@H](O)[C@@H](NC(=O)OC(C)(C)C)c4ccccc4)C[C@@](O)([C@@H](OC(=O)c4ccccc4)[C@H]21)C3(C)C [Docetaxel] | -1.72 |
| CN(C)[C@@H]1C(O)=C(C(=O)NCNCCCC[C@H](N)C(=O)O)C(=O)[C@@]2(O)C(O)=C3C(=O)c4c(O)cccc4[C@@](C)(O)[C@H]3C[C@@H]12 [Lymecycline] | 0.0668 |
| COc1cc(C(=O)NCc2ccc(OCCN(C)C)cc2)cc(OC)c1OC [Trimethobenzamide hydrochloride] | -0.218 |
| OCCN1CCN(CCCN2c3ccccc3C=Cc3ccccc32)CC1 [Opipramol dihydrochloride] | -0.102 |
| Cn1nnc2c(C(N)=O)ncn2c1=O [Temozolomide] | -0.835 |
| Clc1ccc(C(Cn2ccnc2)OCc2c(Cl)cccc2Cl)c(Cl)c1 (stereo not drawn) [Isoconazole] | 0.803 |
| CN(c1nccc(=O)[nH]1)C1CCN(c2nc3ccccc3n2Cc2ccc(F)cc2)CC1 [Mizolastine] | -0.786 |
| CC(NCCC(c1ccccc1)c1ccccc1)c1ccccc1 (stereo not drawn) [Fendiline hydrochloride] | -2.06 (active) |

| SMILES | light-induced TopBP1 condensate (z-score) |
| --- | --- |
| O=C(O)c1cc(/N=N/c2ccc(S(=O)(=O)Nc3ccccn3)cc2)ccc1O [Sulfasalazine] | -0.0783 |
| CCOc1ccc2c(c1)C(C)=CC(C)(C)N2 [Ethoxyquin] | 0.549 |
| CC(=O)OC[C@H]1O[C@@H](n2ncc(=O)[nH]c2=O)[C@H](OC(C)=O)[C@@H]1OC(C)=O [Azaribine] | 0.84 |
| COc1cc(N)cn[n+]1-c1ccccc1 [Amezinium metilsulfate] | 0.428 |
| Cc1ncc([N+](=O)[O-])n1CC(C)O (stereo not drawn) [Secnidazole] | 0.994 |
| CC[N+](C)(CC)CCOC(=O)C1c2ccccc2Oc2ccccc21 [Methantheline bromide] | 0.691 |
| Nc1ccn([C@H]2CC[C@@H](CO)O2)c(=O)n1 [Zalcitabine] | 0.161 |
| CC(=O)[C@@]1(O)CC[C@H]2[C@@H]3C[C@H](C)C4=CC(=O)C=C[C@]4(C)[C@@]3(F)[C@@H](O)C[C@@]21C [Fluorometholone] | -0.232 |
| O=C1c2cccc(O)c2C(=O)c2c(O)cccc21 [1,8-Dihydroxyanthraquinone] | -2.97 (active) |
| CCCCOC(=O)c1ccccc1Nc1cccc(C(F)(F)F)c1 [Ufenamate] | -0.0275 |
| CCCNC(C)(C)C(=O)Nc1ccccc1C [Quatacaine] | -0.106 |
| CCCCCCCCCCCCCCCC[N+](C)(C)CCN(Cc1ccc(OC)cc1)c1ncccn1 [Thonzonium bromide] | -2.49 (active) |
| CC(=O)OCC(=O)[C@@]1(O)[C@H](C)C[C@H]2[C@@H]3CCC4=CC(=O)C=C[C@]4(C)[C@@]3(F)[C@@H](O)C[C@@]21C [Dexamethasone acetate] | 0.214 |
| CC[N+](C)(CC)CCC[n+]1c(-c2ccccc2)c2cc(N)ccc2c2ccc(N)cc21 [Propidium iodide] | -3.58 (active) |
| O=C(NCCO[N+](=O)[O-])c1cccnc1 [Nicorandil] | 0.468 |
| CO/N=C(\C(=O)N[C@@H]1C(=O)N2C(C(=O)OC(C)OC(C)=O)=C(COC(N)=O)CS[C@H]12)c1ccco1 (stereo partly drawn) [Cefuroxime axetil] | -0.531 |
| COC(=O)Nc1nc2cc(C(=O)c3cccs3)ccc2[nH]1 [Nocodazole] | -1.07 |
| NC(=O)c1ncn([C@@H]2O[C@H](CO)[C@@H](O)[C@H]2O)c1O [Mizoribine] | -0.419 |
| CN1CCCCC1CCN1c2ccccc2Sc2ccc([S+](C)[O-])cc21 (stereo not drawn) [Mesoridazine besylate] | 0.412 |
| OC[C@H]1O[C@@H](c2ccc(Cl)c(Cc3ccc(O[C@H]4CCOC4)cc3)c2)[C@H](O)[C@@H](O)[C@@H]1O [Empagliflozin] | 0.47 |
| O=C(Cn1cnnn1)N[C@@H]1C(=O)N2C(C(=O)O)=C(CSc3nncs3)CS[C@H]12 [Ceftezole] | -0.707 |

Source: the supplement of paper PMC12582362
